Sampled rows, rich in hits. Any-hit rate of the full collection: about 3.1%.
GLS inh – glutaminase GLS (human) inhibition; AID 624170; 410,000 compounds, 0.21% hits; Potency, µM (doses to about 45.5 µM), inactives show at the top dose activity change, negative = inhibition, most hits filed as inhibitors; O94925; GLS enzymatic activity, qHTS titration; note: potency is the fitted concentration of half-maximal effect
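hKGA in 45 mM KH2PO4 pH 8.2, 0.02% Tween-20 with pin-transferred compounds; 1 mM L-glutamine (stock) plus glutamate oxidase/HRP/Amplex Red coupling added. Fluorescence read initially and after 30 min at RT.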
PLK1 PBD block – PLK1 (human) polo-box domain binding inhibition; Plk1 PBD binding of FITC phosphopeptide, fluorescence polarization; 360,000 compounds, 2.8% hits; Potency, µM, inactives show max response, negative = inhibition, actives largely listed as inhibitors; AID 720504; P53350; note: potency is the fitted concentration of half-maximal effect; series mostly up to about 57 µM; nearly all actives have a fitted effect of over 65% in size
Target sequence (P53350 whole entry, looked up, the tested form may be a part): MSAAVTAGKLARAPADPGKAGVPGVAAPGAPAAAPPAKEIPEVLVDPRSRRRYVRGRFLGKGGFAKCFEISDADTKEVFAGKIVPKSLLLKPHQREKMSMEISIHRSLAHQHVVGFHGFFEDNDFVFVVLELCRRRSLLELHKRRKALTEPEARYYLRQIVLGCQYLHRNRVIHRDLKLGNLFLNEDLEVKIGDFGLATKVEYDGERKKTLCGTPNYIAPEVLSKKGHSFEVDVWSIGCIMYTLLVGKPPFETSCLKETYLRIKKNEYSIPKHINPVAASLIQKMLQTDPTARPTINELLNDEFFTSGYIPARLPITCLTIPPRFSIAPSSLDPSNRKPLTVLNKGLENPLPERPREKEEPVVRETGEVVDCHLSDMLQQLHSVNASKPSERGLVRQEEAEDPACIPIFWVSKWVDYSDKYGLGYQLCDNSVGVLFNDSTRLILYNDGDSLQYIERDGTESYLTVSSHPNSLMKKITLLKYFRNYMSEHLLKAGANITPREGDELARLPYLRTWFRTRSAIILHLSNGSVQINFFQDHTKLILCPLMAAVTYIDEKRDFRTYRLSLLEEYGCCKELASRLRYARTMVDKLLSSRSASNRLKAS
VDR inhibitor – blocks the human vitamin D receptor; P11473; VDR-SRC2-3 peptide fluorescence polarization, 2 h; Potency, µM, for the others: max response, negative = inhibition, actives largely listed as inhibitors; 400,000 compounds, 0.93% hits; AID 504847; note: potency is the fitted concentration of half-maximal effect
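Fluorescence polarization assay of small-molecule disruption of VDR binding to coregulator peptide SRC2-3. Compounds and controls pin-transferred, then read after 2 h incubation at ambient room temperature.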
PI4K2A block – inhibitors of human PI4K2A | Q9BTU6 | purified PI4K2A, ADP-Glo luminescence, 1 h; hits give low values | activity change, negative = inhibition, % at 76.9 µM | 420,000 compounds, 0.13% hits | AID 1346378; in the data active = activity change below about -50%; inconclusive = mostly about -30% to -49%;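 note: -100% = wells without enzyme as full effect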
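PI4K2A activity was measured by ADP-Glo luminescence: enzyme (4 ug/mL stock) and phosphatidylinositol (1.2 mM stock) in Tris pH 7.5/MgCl2/EGTA/Triton X-100 buffer were reacted with ATP (300 microM stock) for one hour at ambient temperature.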
GCN5L2 inh – GCN5L2 (KAT2A) acetyltransferase inhibition; AID 504327; 390,000 compounds, 0.21% hits; GCN5L2 HAT assay, ThioGlo1 CoA-SH fluorescence; Potency, µM (titrated, usually from 58.9 µM), without a hit: at the highest dose activity change, negative = inhibition, usual class: inhibitors; note: potency is the fitted concentration of half-maximal effect
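Enzyme at 20nM final was mixed with library compounds for 15 min at room temperature. Peptide H3(1-25) at 75uM, acetyl-CoA at 70uM and ThioGlo1 at 50uM were then added. Plates were read immediately and after 20 min (Ex340nm/Em540nm).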
The depositor's hits bear a star; u = inconclusive; x = not tested or not shown; ! = not confirmed by another sample. Unless noted, calls come from the whole dose curve; as a rule, active = well fitted curve in the direction sought with a large enough effect; inconclusive = small, poorly fitted or top-dose-only effect, or another doubt; inactive = no such curve, though single readings can be large; an effect the other way counts as inactive or inconclusive. Unless noted, % is set by controls: 0 for no effect and ±100 for the full control effect.

SMILES	GLS inh	PLK1 PBD block	VDR inhibitor	PI4K2A block	GCN5L2 inh
CCCNS(=O)(=O)c1ccc(CCC(=O)N2CCCCC2)cc1	23.4%	23.8µM*	u	-10.8	0.1%
Cc1cccc(C(=O)Oc2c(Sc3ccccc3)c(C)nn2C(C)(C)C)c1	-0.1%	x	-26.9%	1.8	-12.0%
Cc1ccc(NC(=O)CSc2nc3ccccc3c(=O)n2CCCC(=O)NCC2CCCO2)cc1 (centres undefined)	0.4%	26.7µM*	-21.0%	-0.5	3.2%
CC(/C=C1\SC(=S)N(NS(=O)(=O)c2ccccc2)C1=O)=C\c1ccccc1	0.0%	0.0%	u	-6.2	-17.3%
COc1ccc(CNC(=O)c2sc3nc4n(c(=O)c3c2C)CCCCC4)cc1	2.3%	x	-8.7%	-1.7	-6.6%
O=C(NN=C/C=C/c1ccco1)c1cc(-c2ccc(Cl)cc2)n[nH]1	x	x	x	-12.0	x
COc1cc(C(=S)N2CCOCC2)cc(OC)c1OS(=O)(=O)c1ccc(Cl)cc1	-7.7%	13.4µM*	89.1µM*	-0.9	-9.5%
Cc1nc(-c2ccccc2)c(-c2ccncc2)o1	x	x	0.6%	x	-5.5%
CC1=C(c2ccc(C(C)C)cc2)S(=O)(=O)NC1=NCc1ccc(OC(C)C)cc1	0.9%	x	14.4%	-6.3	-6.5%
COc1ccc(C)cc1S(=O)(=O)N1CCOCC1	0.0%	18.9µM*	-24.8%	1.0	2.6%
Cn1c(=O)c(=O)n(C)c2cc(S(=O)(=O)Nc3ccc(Cl)c(C(F)(F)F)c3)ccc21	-7.4%	x	-7.2%	-2.8	-7.3%
CCOc1ccc(CNC(=O)Cn2nc(C)c3c(C)n(-c4ccc(C)cc4)nc3c2=O)cc1	9.0%	29.9µM*	-19.3%	9.3	-12.5%
CN=C1S/C(=C/c2cc(C)n(Cc3ccccc3)c2C)C(=O)N1C	x	x	x	4.7	x
CC1=CC2=NC(=O)/C(=C\c3ccc(-c4cccc(Cl)c4)o3)C(=N)N2O1	-3.3%	1.0%	27.6%	2.9	-18.3%
CC1=CC(C)(C)N2C(=O)C(=Nc3ccc(O)cc3)c3cccc1c32	u	4.74µM*	u	u	-0.2%
CCOc1ccc(C(=O)CC(NCc2cccs2)C(=O)O)cc1 (centres undefined)	3.1%	-27.9%	25.1µM*	-9.8	-3.7%
O=S(=O)(c1ccc(N2CCOCC2)c(Cl)c1)N1CCOCC1	-4.5%	1.5%	-4.4%	-10.2	-1.6%
C[C@H](NC(=O)c1[nH]cnc1C(=O)Nc1ccc(CNC(=O)OC(C)(C)C)cc1)C(=O)OC(C)(C)C	2.9%	21.2µM*	u	-0.1	2.7%
O=C(O)c1cc(O)ccc1N=Nc1ccccc1	23.2%	-1.0%	-7.6%	-0.4	-24.5%
Nc1nc(O)c(Sc2ccccc2[N+](=O)[O-])c(=O)[nH]1	-11.0%	11.9µM*	-10.3%	-1.2	-18.5%
Cc1ccc(-c2cc(-c3ccccc3)c(C#N)c(N)n2)o1	42.4%	21.2µM*	u	6.4	u
Cc1ccc(Nc2ccc(NCc3ccccc3)nn2)cc1C	11.8%	-7.2%	-8.7%	-2.4	-0.6%
Cc1ccc(-n2c(SCC(=O)Nc3ccccc3-c3ccccc3)nnc2-c2ccco2)cc1	x	x	x	0.5	x
Cc1ccc(/C=C(\CCC(=O)O)c2nc3ccccc3s2)cc1[N+](=O)[O-]	5.2%	u	-20.9%	5.8	2.6%
N#CCCN(C(=O)CSc1ccc2c(c1)OCCO2)c1ccccc1	1.7%	18.9µM*	-23.3%	-3.9	-7.9%
O=C(c1cccc(N2C(=O)C3C4C=CC(C4)C3C2=O)c1)N1CCCCCC1 (centres undefined)	6.5%	-4.9%	-1.5%	-7.2	3.2%
O=c1[nH][nH]c(=S)n1C1CCCCC1	u	2.99µM*	35.5µM*	0.3	15.8µM*
CCCN1CCN(C(=O)c2oc3ccccc3c2NC(=O)COc2ccc(OC)cc2)CC1	11.1%	-6.4%	20µM*	1.4	-15.6%

Screening data as filed in PubChem.
